From PubChem BioAssay (Tox21) come the findings set out here.

Each structure is given as a SMILES string. Values without a mark were called inactive. The source made the active and inactive calls. Calls follow the shape of the dose curve; as a rule, active = well fitted curve in the direction sought with a large enough effect in the repeat runs; inconclusive = weak or mixed curves; inactive = flat fitted curve, though single readings scatter.
% is scaled to controls: 0 for no effect and ±100 for the full control effect.

A short description of this test: qHTS assay to test for compound auto fluorescence at 590 nm (red) in HepG2 cell free culture (AID 720684). To be noted: cell-free medium autofluorescence, red 540/590 nm; series mostly up to 91.3 µM; fluorescence, % of Rose Bengal: at the top concentration. The text has this: U.S. Tox21 Program National Center for Advancing Translational Sciences [NCATS] NIH Chemical Genomics Center [NCGC] U.S. Environmental Protection Agency [EPA] National Institutes of Environmental Health Sciences [NIEHS] National Toxicology Program [NTP] U.S. Food and Drug Administration [FDA] Tox21 Assay Overview: Compound auto fluorescence often interferes with screening of the compound library against various biological targets and signaling pathways. Some of these compounds may have fluorophoric properties. Such properties may interfere with the assay outputs resulting in false positives and/or negatives. To decrease such complications and ensure the compound activities are relevant in terms of biological response, the Tox21 10K compound library was screened for auto fluorescence. From the fluorophores used as reporter signals in our screening assays, the auto fluorescence equivalencies of compounds against three fluorophores have been evaluated: Triamterene, Fluorescein and Rose Bengal sodium for blue, green and red fluorescence, respectively. The fluorescence intensities were measured using Excitation/Emission wavelengths at 405/460nm, 485/535nm and 540/590nm for blue, green and red labels, respectively. This assay includes the red fluorescence data.
Tox21 Assay Protocol Summary: 5 uL of culture medium (MEM containing 10% FBS) per well was dispensed into black wall/clear bottom 1536-well plates using a Multidrop Combi Dispenser (ThermoFisher Scientific, Waltham, MA). After 23 nL compound or DMSO vehicle was transferred into assay plate by a pintool work station (Kalypsys, San Diego, CA), fluorescence intensities in the assay plates were measured by an Envision (PerkinElmer, Shelton, CT) plate reader using three labels for measuring blue, green and red fluorescence at […] 460, 535 and 590nm respectively.
Background: In qHTS, concentration-response curves come from the screen itself.
As for `CCC(=O)O[C@]1(C(=O)SCF)[C@H](C)C[C@H]2[C@@H]3C[C@H](F)C4=CC(=O)C=C[C@]4(C)[C@@]3(F)[C@@H](O)C[C@@]21C`, the fluorescence, % of Rose Bengal was 0.622% [at 18.6 µM].
Take `CC1=C2[C@H](/C=C(\C)C(=O)O)CC[C@@H](C)[C@H]2CC1`: the “fluorescence, % of Rose Bengal” value was -0.183% [at 95.7 µM].
Still for that read-out and setting: to `O=[N+]([O-])c1nccn1CO[C@@H](CO)[C@H](O)CO` belongs 0.073% [at 46 µM].
Take `O=C(O)[C@@H]1CSCN1`: the “fluorescence, % of Rose Bengal” value is 0.0385% [at 46 µM].
Consider `CN(C)Cc1ccccc1`, for which the compound was classed as inactive.
Take `CCOC(=O)NCCC[Si](OCC)(OCC)OCC`: the “fluorescence, % of Rose Bengal” value was -0.0759%.
In the case of `CCCCC(CC)COC(=O)COc1cc(Cl)c(Cl)cc1Cl` (stereo not given), the “fluorescence, % of Rose Bengal” value was 0.27%.
Still for that read-out and setting: in the case of `CN1CCN(c2c(F)cc3c(=O)c(C(=O)O)cn(CCF)c3c2F)CC1` it was 0.0399% [at 46 µM]; in that of `COc1cc(Cl)ccc1Cl`, -0.481% [at 95.7 µM]; in that of `CCCCC(=O)O[C@]1(C(=O)CO)[C@H](C)C[C@H]2[C@@H]3CCC4=CC(=O)C=C[C@]4(C)[C@@]3(F)[C@@H](O)C[C@@]21C`, 0.0466% [at 46 µM].
Same read-out and setting: to `CCOC(=O)CS` belongs 0.0354% [at 95.7 µM]; to `CC(C)=CCCC(C)CCOC=O` (stereo not given), -0.0232%.
With `O=C1C=CC(=O)O1`, the “fluorescence, % of Rose Bengal” value is -0.176% [at 95.7 µM].
Regarding `CC(=O)Oc1cc(C(C)C)c(OCCN(C)C)cc1C`, the fluorescence, % of Rose Bengal was -0.418% [at 18.6 µM].
Consider `NC(=O)Cc1cccc(C(=O)c2ccccc2)c1N`, for which the “fluorescence, % of Rose Bengal” value was -0.13% [at 46 µM].
Same read-out and setting: in the case of `CC(=O)Nc1ccc(C)c(Cl)c1` it was 0.0836%; in that of `Nc1ccc(Oc2ccc(N)c(N)c2)cc1`, 0.134%; in that of `O=Cc1ccc(F)c(Br)c1`, -0.092%.
On the same count and under the same terms, to `CCN(CC)CCNC(=O)COc1ccc(Cl)cc1` belongs 0.107% [at 46 µM].
As for `O=S(=O)(O)C(F)(F)F`, the “fluorescence, % of Rose Bengal” value is 0.0157%.
Regarding `Cc1cc2nc(N)sc2cc1C`, the “fluorescence, % of Rose Bengal” value was -0.161%.
On the same count and under the same terms, in the case of `CC(=O)N(CC(O)CN(C(C)=O)c1c(I)c(C(=O)NCC(O)CO)c(I)c(C(=O)NCC(O)CO)c1I)c1c(I)c(C(=O)NCC(O)CO)c(I)c(C(=O)NCC(O)CO)c1I` (stereo not given) it was 0.365% [at 18.6 µM]; in that of `Cc1nnc(SCC2=C(C(=O)O)N3C(=O)[C@@H](NC(=O)Cn4cnnn4)[C@H]3SC2)s1`, -0.034% [at 46 µM].
Turning to `CC(C)NC[C@@H](O)COc1cccc2ccccc12`, the “fluorescence, % of Rose Bengal” value is -0.0098% [at 46 µM].
For `CO[C@@]1(NC(=O)CSCC#N)C(=O)N2C(C(=O)O)=C(CSc3nnnn3C)CS[C@@H]21`, the “fluorescence, % of Rose Bengal” value is -0.0878% [at 46 µM].
On to `CCCCNC(=S)NCCCC`, for which the “fluorescence, % of Rose Bengal” value was -0.0788%.
In the case of `CC1(O)CSC(C)(O)CS1` (stereo not given), the “fluorescence, % of Rose Bengal” value is -0.231%.
As for `CS(=O)(=O)c1ccc([C@@H](O)[C@@H](CF)NC(=O)C(Cl)Cl)cc1`, the fluorescence, % of Rose Bengal is 0.294% [at 18.6 µM].
Same read-out and setting: to `O=C(O)c1ccccc1Nc1cc(Cl)ccc1C(=O)O` belongs 0.044% [at 46 µM]; to `CN1[C@@H]2CC[C@H]1CC(OC(=O)c1c[nH]c3ccccc13)C2` (stereo not given in full), -0.163% [at 46 µM].
Same read-out and setting: in the case of `COC(C)CCO` (stereo not given) it was -0.15%.
In the case of `COc1cc2c(cc1N)oc1ccccc12`, the “fluorescence, % of Rose Bengal” value was 0.21% [at 95.7 µM].
Take `CC1=C(O)C(=O)OC1C` (stereo not given): the “fluorescence, % of Rose Bengal” value is 0.0304%.
As to `CC(CNC1CCCCC1)OC(=O)c1ccccc1` (stereo not given), the fluorescence, % of Rose Bengal is 0.136% [at 18.6 µM].
For the compound `O=C1N(c2ccccc2)c2ccccc2C1(Cc1ccncc1)Cc1ccncc1`, the “fluorescence, % of Rose Bengal” value was -0.0086% [at 46 µM].
The same measure, in the same setting: in the case of `Cn1cnc2c(F)c(Nc3ccc(Br)cc3Cl)c(C(=O)NOCCO)cc21` it was 0.0683% [at 46 µM]; in that of `CCOc1ccc(NS(=O)(=O)c2ccc(N)cc2)nn1`, 0.0984% [at 46 µM].
On the same count and under the same terms, to `CC1=NN(c2cc(Cl)c(S(=O)(=O)O)cc2Cl)C(=O)C1N=Nc1ccc(S(=O)(=O)O)cc1` (stereo not given) belongs 0.0592%; to `CN(C)CCOc1ccccc1Cc1ccccc1`, 0.0869% [at 46 µM].
Still for that read-out and setting: in the case of `O=CCCc1ccccc1` it was -0.11%.
